Experiments:
[1] = target: Serine/threonine-protein kinase 26 (Homo sapiens) (UniProt Q9P289); details: at 1 µM;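 note: mean inhibition of MST4 kinase activity, reported from the GSK PKIS inhibitor-set screening panel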
[2] = target: Serine/threonine-protein kinase PAK 1 (Homo sapiens) (UniProt Q13153); details: at 0.1 µM
[3] = target: Serine/threonine-protein kinase PAK 1 (Homo sapiens) (UniProt Q13153); details: at 1 µM
[4] = target: Serine/threonine-protein kinase PAK 2 (Homo sapiens) (UniProt Q13177); details: at 0.1 µM
[5] = target: Serine/threonine-protein kinase PAK 2 (Homo sapiens) (UniProt Q13177); details: at 1 µM
[6] = target: Serine/threonine-protein kinase PAK 3 (Homo sapiens) (UniProt O75914); details: at 0.1 µM
[7] = target: Serine/threonine-protein kinase PAK 3 (Homo sapiens) (UniProt O75914); details: at 1 µM
[8] = target: Serine/threonine-protein kinase PAK 5 (Homo sapiens) (UniProt Q9P286); details: at 0.1 µM
[9] = target: Serine/threonine-protein kinase PAK 5 (Homo sapiens) (UniProt Q9P286); details: at 1 µM
[10] = target: Serine/threonine-protein kinase PAK 6 (Homo sapiens) (UniProt Q9NQU5); details: at 0.1 µM
[11] = target: Serine/threonine-protein kinase PAK 6 (Homo sapiens) (UniProt Q9NQU5); details: at 1 µM
[12] = system: Tyrosine-protein kinase ABL1 (Homo sapiens), P00519 [E255K]; details: at 0.1 µM
[13] = system: Tyrosine-protein kinase ABL1 (Homo sapiens), P00519 [E255K]; details: at 1 µM
[14] = system: Tyrosine-protein kinase ABL1 (Homo sapiens), P00519 [H396P]; details: at 0.1 µM
[15] = system: Tyrosine-protein kinase ABL1 (Homo sapiens), P00519 [H396P]; details: at 1 µM
[16] = system: Tyrosine-protein kinase ABL1 (Homo sapiens), P00519 [M351T]; details: at 0.1 µM
[17] = system: Tyrosine-protein kinase ABL1 (Homo sapiens), P00519 [M351T]; details: at 1 µM
[18] = system: Tyrosine-protein kinase ABL1 (Homo sapiens), P00519 [Q252H]; details: at 0.1 µM
[19] = system: Tyrosine-protein kinase ABL1 (Homo sapiens), P00519 [Q252H]; details: at 1 µM
[20] = system: Tyrosine-protein kinase ABL1 (Homo sapiens), P00519 [T315I]; details: at 0.1 µM

Serine/threonine-protein kinase PAK 1 (Homo sapiens), sequence (Q13153 whole entry): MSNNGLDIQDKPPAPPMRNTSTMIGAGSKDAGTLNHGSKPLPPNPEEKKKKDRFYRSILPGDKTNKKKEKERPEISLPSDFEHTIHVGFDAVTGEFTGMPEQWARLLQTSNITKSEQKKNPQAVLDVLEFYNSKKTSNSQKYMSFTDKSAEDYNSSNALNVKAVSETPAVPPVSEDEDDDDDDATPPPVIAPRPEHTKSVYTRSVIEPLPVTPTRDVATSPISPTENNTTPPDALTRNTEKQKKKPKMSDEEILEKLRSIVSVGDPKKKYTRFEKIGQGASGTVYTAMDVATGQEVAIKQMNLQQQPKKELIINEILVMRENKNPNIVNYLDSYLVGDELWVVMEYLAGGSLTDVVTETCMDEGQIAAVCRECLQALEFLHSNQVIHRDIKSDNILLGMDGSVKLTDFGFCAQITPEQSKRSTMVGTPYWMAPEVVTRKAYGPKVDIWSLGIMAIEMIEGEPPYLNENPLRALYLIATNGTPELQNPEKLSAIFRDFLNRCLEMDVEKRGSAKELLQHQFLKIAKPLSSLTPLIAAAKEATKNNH
Serine/threonine-protein kinase 26 (Homo sapiens), sequence (Q9P289 2-416 limits assumed): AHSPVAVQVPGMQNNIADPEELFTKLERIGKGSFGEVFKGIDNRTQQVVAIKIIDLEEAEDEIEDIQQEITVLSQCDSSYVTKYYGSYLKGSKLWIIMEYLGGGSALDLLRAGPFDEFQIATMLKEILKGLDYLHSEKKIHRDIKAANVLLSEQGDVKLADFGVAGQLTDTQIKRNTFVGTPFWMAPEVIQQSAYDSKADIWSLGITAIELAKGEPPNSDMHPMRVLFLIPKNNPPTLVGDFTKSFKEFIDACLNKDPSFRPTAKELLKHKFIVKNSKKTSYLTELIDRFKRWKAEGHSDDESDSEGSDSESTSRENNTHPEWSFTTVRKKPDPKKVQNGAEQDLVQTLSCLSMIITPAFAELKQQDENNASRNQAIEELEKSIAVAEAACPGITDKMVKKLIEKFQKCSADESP
Serine/threonine-protein kinase PAK 6 (Homo sapiens), sequence (Q9NQU5 whole entry, looked up): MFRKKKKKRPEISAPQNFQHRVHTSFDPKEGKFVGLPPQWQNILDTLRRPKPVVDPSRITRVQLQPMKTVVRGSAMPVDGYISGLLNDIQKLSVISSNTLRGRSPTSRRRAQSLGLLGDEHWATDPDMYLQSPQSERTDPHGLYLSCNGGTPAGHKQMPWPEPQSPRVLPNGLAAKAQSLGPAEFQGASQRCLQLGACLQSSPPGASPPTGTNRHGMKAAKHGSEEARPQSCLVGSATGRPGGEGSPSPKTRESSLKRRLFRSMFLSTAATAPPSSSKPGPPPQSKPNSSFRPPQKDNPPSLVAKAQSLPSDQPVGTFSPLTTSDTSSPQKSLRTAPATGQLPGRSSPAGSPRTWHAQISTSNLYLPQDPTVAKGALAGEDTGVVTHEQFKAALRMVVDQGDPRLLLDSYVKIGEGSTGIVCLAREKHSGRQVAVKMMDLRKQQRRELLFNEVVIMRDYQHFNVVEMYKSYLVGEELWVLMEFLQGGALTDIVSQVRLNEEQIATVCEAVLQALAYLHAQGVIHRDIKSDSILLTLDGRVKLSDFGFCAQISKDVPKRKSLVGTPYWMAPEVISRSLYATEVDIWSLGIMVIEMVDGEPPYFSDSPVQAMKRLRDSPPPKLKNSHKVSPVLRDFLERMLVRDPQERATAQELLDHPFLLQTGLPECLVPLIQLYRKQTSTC
Serine/threonine-protein kinase PAK 2 (Homo sapiens), sequence (Q13177 whole entry): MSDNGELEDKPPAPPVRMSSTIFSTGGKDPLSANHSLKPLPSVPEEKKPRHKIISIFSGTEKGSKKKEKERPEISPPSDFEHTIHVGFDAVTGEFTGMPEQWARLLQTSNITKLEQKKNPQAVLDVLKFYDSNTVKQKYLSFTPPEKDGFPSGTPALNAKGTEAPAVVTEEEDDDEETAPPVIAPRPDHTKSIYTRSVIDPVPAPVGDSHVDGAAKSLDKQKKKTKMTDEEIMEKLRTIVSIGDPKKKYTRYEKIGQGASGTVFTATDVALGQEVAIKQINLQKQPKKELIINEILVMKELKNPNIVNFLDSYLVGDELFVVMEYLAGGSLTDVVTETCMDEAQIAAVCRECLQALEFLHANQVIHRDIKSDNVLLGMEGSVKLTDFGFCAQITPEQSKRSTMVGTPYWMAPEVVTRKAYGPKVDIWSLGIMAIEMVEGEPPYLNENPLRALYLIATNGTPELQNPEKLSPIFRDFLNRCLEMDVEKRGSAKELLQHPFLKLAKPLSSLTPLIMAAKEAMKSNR
Serine/threonine-protein kinase PAK 5 (Homo sapiens), sequence (Q9P286 whole entry, looked up): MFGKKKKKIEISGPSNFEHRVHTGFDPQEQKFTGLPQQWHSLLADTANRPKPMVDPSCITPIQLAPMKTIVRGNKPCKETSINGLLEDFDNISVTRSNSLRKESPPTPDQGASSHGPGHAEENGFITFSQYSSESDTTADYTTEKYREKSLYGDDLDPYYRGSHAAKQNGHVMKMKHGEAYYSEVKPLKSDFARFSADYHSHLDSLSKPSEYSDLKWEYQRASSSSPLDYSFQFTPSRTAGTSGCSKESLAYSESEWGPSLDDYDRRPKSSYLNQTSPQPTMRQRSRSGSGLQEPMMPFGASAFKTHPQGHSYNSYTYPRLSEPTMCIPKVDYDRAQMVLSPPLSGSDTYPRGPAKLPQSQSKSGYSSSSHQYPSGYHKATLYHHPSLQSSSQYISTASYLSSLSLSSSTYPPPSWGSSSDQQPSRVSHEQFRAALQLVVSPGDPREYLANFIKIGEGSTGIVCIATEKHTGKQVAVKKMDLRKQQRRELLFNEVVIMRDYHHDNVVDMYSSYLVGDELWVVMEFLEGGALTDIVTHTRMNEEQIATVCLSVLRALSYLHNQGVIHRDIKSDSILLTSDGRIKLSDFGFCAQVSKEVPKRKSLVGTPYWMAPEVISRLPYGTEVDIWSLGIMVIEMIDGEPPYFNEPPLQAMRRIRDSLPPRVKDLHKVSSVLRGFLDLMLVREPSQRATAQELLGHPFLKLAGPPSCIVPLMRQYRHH
Serine/threonine-protein kinase PAK 3 (Homo sapiens), sequence (O75914 whole entry, looked up): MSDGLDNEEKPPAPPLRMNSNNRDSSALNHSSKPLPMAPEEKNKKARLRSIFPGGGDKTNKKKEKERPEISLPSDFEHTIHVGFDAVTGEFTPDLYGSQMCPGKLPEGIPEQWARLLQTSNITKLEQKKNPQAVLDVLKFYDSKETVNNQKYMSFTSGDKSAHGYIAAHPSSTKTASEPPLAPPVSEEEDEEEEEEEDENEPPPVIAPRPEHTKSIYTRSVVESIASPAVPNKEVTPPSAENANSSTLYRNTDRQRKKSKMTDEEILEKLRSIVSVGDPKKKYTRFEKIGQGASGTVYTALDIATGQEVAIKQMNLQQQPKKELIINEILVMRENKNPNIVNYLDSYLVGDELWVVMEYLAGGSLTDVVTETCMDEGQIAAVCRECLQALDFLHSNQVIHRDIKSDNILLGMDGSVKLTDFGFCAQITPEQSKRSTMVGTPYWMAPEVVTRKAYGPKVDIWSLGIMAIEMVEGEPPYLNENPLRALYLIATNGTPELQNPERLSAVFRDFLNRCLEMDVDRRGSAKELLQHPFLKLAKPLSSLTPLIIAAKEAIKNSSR

| SMILES | inhibition [1] [%] | inhibition [2] [%] | inhibition [3] [%] | inhibition [4] [%] | inhibition [5] [%] | inhibition [6] [%] | inhibition [7] [%] | inhibition [8] [%] | inhibition [9] [%] | inhibition [10] [%] | inhibition [11] [%] | inhibition [12] [%] | inhibition [13] [%] | inhibition [14] [%] | inhibition [15] [%] | inhibition [16] [%] | inhibition [17] [%] | inhibition [18] [%] | inhibition [19] [%] | inhibition [20] [%] |
| --- | --- | --- | --- | --- | --- | --- | --- | --- | --- | --- | --- | --- | --- | --- | --- | --- | --- | --- | --- | --- |
| CCn1c(-c2nonc2N)nc2ccncc21 | 0.2 | 6.53 | 2.38 | -0.38 | 1.82 | 0.96 | 1.02 | -6.36 | -8.04 | -9.63 | -3.52 | 1.78 | -1.53 | -0.24 | -0.08 | 0.64 | 3.06 | 3.21 | -0.21 | -0.01 |
| CCCN1CCC(Oc2cc(Nc3nc(Nc4cccc(F)c4C(N)=O)c4cc[nH]c4n3)c(OC)cc2Cl)CC1 | 2.1 | -3.06 | 1.83 | -1.01 | -0.56 | -0.46 | -0.24 | 6.57 | 3.44 | 2.36 | 6.18 | -0.41 | 2.46 | 0.38 | 2.29 | 2.95 | 2.4 | 0.68 | 5.93 | 1.91 |
| O=C(Nc1n[nH]c2nc(-c3ccco3)c(Br)cc12)C1CC1 | -2.34 | 4.84 | 6.66 | 2.69 | 3.61 | 3.75 | 3.54 | -1.27 | -1.99 | 0.11 | 0.72 | 3.52 | 8.63 | 5.52 | 26.4 | 4.18 | 29.8 | 8.1 | 32.3 | 3.13 |
| CC1=C(C(=O)Nc2ccc3[nH]ncc3c2)C(c2ccc3ccccc3c2)CC(=O)N1 (stereo not given) | -3.47 | 0.76 | 4.95 | -0.2 | 2.46 | 2.14 | 0.85 | -1.65 | 3.39 | -2.35 | -2.6 | 2.56 | 3.94 | 3.48 | 12.3 | 3.47 | 14.9 | 3.89 | 17.1 | 5.08 |
| CN(C)c1cc2c(Nc3ccc4nc(Cc5ccccc5)[nH]c4c3)ncnc2cn1 | -0.63 | 8.36 | 8.45 | 2.07 | 1.52 | 6.44 | 7.25 | 9.58 | -7.55 | 7.15 | -5.69 | 3 | 2.89 | 6.52 | 4.37 | 2.81 | 3.14 | 6.01 | 5.74 | 5.24 |
| COc1cccc(-n2ncc3c(N/N=C/c4cccc(F)c4)ncnc32)c1 | 2.84 | 6.15 | 6.44 | 0.05 | 0.67 | 1.51 | 2.17 | -1.62 | -8.07 | 12.7 | -4.69 | 40.5 | 84.1 | 51 | 87.6 | 52.3 | 88 | 60.9 | 90.3 | 10.8 |
| c1cnn2ncc(-c3ccnc(Nc4ccc5c(c4)OCCO5)n3)c2c1 | -0.78 | 3.98 | 4.56 | 4.04 | 3.37 | 4.71 | 4.73 | 8.91 | 14.7 | 2.92 | 9.62 | 4.75 | 20.4 | 6.51 | 34.4 | 6.73 | 40.9 | 9.02 | 40.7 | 6.27 |
| COc1cc(C)c(NC(=O)CN(C)C)cc1Nc1nc(Nc2cccc(F)c2C(N)=O)c2cc[nH]c2n1 | -2.75 | 2.74 | 3.36 | 1.54 | 1.5 | 1.84 | 2.37 | -4.59 | -5.11 | 5.11 | -2.96 | 1.11 | 0.03 | 2.73 | -1.28 | 1.99 | -1.18 | 2.21 | -0.29 | 1.45 |
| O=C1NC(=O)C(c2ccc(Cl)cc2)=C1Nc1ccc(Cl)c(C(=O)O)c1 | -0.4 | -2.53 | 2.15 | -1.89 | -1.88 | -3.46 | -2.5 | 0.14 | 0.32 | 13.1 | -0.68 | 2.02 | -2.33 | -0.65 | 1.82 | 1.3 | 4.53 | 1.18 | 1.68 | 0.69 |
| CC1=C(C(=O)Nc2ccc3[nH]ncc3c2)C(c2ccc(F)cc2)NC(=O)N1 (stereo not given) | -0.49 | 4.25 | 9.83 | -0.87 | -0.03 | 2.64 | 1.55 | -0.45 | 5.58 | 2.39 | -1.9 | -0.56 | 4.16 | 1.62 | 1.78 | 1.52 | 3.88 | 2.07 | 3.37 | 0.1 |
| CS(=O)(=O)Nc1ccc(N/C=C2\C(=O)Nc3ccccc32)cc1 | -0.36 | -4.5 | -3.06 | -1.89 | -3.37 | -3.72 | -2.59 | -2.35 | 0.84 | -9.71 | -8.06 | -0.28 | 3.16 | -0.26 | 10.9 | 1.98 | 16.4 | 1.09 | 11 | 0.68 |
| Nc1nc(-c2ccccn2)c(-c2ccc3ncccc3n2)s1 | -0.98 | 3.7 | 4.24 | 1.82 | 1.66 | 3.03 | 3.63 | 5.99 | 4.49 | -7.45 | -5.19 | 2.57 | 3.81 | 3.89 | 4.78 | -0.12 | 3.17 | 2.96 | 3.86 | 1.93 |
| NC(=O)c1ccc(-c2nc(-c3ccccn3)c(-c3ccc4c(c3)OCO4)[nH]2)cc1 | 2.93 | 4.04 | 5.77 | 0.67 | 1.08 | 2.68 | 2.97 | -3.79 | -0.72 | -8.04 | -5.81 | 3.49 | 4.45 | 1.34 | 6.63 | 0.6 | 3.86 | 0.7 | 3.91 | 1.95 |

From ChEMBL document CHEMBL1961873, “Compounds: GSK PKIS; Assays: Nanosyn kinase panel” (2012)
